Source: PubChem BioAssay AID720597 (Broad Institute, 2013)
Results with a measured potency or affinity are listed apart. Activity calls are given as the source filed them.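 The calls were made as follows: active = fitted half-maximal dose no more than twice the top valid tested dose, for compounds that lower signal; inconclusive = fit invalid, or curve flat with activity between -70 and -30; inactive = potency past limit, curve flat within ±30, or signal increasing.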

These molecules were tested against NAD-dependent protein deacylase sirtuin-5, mitochondrial (Homo sapiens) (UniProt Q9NXA8) (assay: blockers of sirtuin-5 peptide desuccinylation – biochemical, fluorescence imaging, cherry-pick, set 6, dose response (AID 720597;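 also: lower AMC signal can also come from blocking the trypsin step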)). Details: Purified SirT5, succinyl-peptide-AMC/trypsin fluorescence; series mostly up to 15 µM.
NAD-dependent protein deacylase sirtuin-5, mitochondrial (Homo sapiens), sequence (Q9NXA8 whole entry, looked up): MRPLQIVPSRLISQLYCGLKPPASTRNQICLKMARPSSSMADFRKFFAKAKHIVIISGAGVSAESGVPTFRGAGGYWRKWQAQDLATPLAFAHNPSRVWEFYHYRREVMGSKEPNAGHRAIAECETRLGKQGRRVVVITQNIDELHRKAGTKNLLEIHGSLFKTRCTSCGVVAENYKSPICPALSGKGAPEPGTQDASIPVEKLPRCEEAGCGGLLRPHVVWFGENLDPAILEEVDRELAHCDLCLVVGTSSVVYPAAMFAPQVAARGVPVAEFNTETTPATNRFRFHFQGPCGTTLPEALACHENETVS

outcome, inactive:
COc1ccc(S(=O)(=O)N(C)C[C@H]2OCCCC[C@@H](C)Oc3ccc(NS(=O)(=O)c4ccc(F)cc4)cc3C(=O)N([C@@H](C)CO)C[C@@H]2C)cc1
C[C@H]1CN([C@@H](C)CO)C(=O)c2ccccc2-c2ccccc2CO[C@H]1CN(C)Cc1ccc(F)cc1
C[C@H]1CN([C@@H](C)CO)C(=O)c2cc(NS(=O)(=O)c3ccccc3)ccc2O[C@@H]1CN(C)Cc1ccc(C(=O)Nc2ccccc2N)cc1
COc1ccc(S(=O)(=O)Nc2ccc3c(c2)C(=O)N([C@@H](C)CO)C[C@H](C)[C@H](CN(C)S(=O)(=O)c2ccc(Cl)cc2)OCCCC[C@@H](C)O3)cc1
O=C(C1CCC1)N1CC[C@H]2[C@H](CO)Nc3ccc(C#Cc4cccc(F)c4)cc3[C@H]21
C[C@@H]1CN([C@H](C)CO)C(=O)c2cc(NS(=O)(=O)c3ccc(Cl)cc3)ccc2O[C@H]1CN(C)Cc1ccc2c(c1)OCO2
C[C@H]1CN([C@@H](C)CO)C(=O)c2cccc(NC(=O)c3ccncc3)c2O[C@H]1CN(C)S(C)(=O)=O
C[C@H]1CN([C@@H](C)CO)S(=O)(=O)c2ccc(-c3cccc(F)c3)cc2O[C@@H]1CN(C)C(=O)Nc1cc(F)ccc1F
C[C@H]1CN([C@@H](C)CO)C(=O)c2cc(NC(=O)Nc3ccc(C(F)(F)F)cc3)ccc2O[C@H]1CN(C)S(=O)(=O)c1ccc(Cl)cc1
C[C@@H]1CN([C@@H](C)CO)S(=O)(=O)c2ccc(C#CC(C)(C)O)cc2O[C@@H]1CN(C)Cc1ccc(-c2ccccc2)cc1
C[C@H](CO)N1C[C@H](C)[C@H](CN(C)Cc2ccc(-c3ccccc3)cc2)Oc2ccc(NC(=O)CCCCCC(=O)Nc3ccccc3N)cc2C1=O
COc1cccc(NC(=O)N(C)C[C@H]2Oc3ncc(C4=CCCCC4)cc3C(=O)N([C@H](C)CO)C[C@@H]2C)c1
Cc1ccc(S(=O)(=O)N(C)C[C@H]2OCCCC[C@@H](C)Oc3ccc(NS(=O)(=O)c4ccc(Cl)cc4)cc3C(=O)N([C@@H](C)CO)C[C@@H]2C)cc1
COc1ccc(S(=O)(=O)N(C)C[C@H]2OCCCC[C@H](C)Oc3ccc(NS(=O)(=O)c4ccc(C)cc4)cc3C(=O)N([C@H](C)CO)C[C@H]2C)cc1
C[C@@H]1CCCCO[C@@H](CN(C)C(=O)CCCN(C)C)[C@@H](C)CN([C@H](C)CO)C(=O)c2cc(NS(=O)(=O)c3ccccc3)ccc2O1
CC(C)(C)[S@@](=O)N1Cc2cc(C(=O)O)nc(-c3cccc(-c4cccc(F)c4)c3)c2[C@H]1CCO
Cc1noc(C)c1NC(=O)Nc1cccc2c1O[C@@H](CN(C)Cc1ccc(Oc3ccccc3)cc1)[C@@H](C)CN([C@@H](C)CO)C2=O
O=C(Nc1ccccc1)N1C[C@@H]2[C@H](c3ccccc31)[C@@H](CO)N2CC1CCCC1
Cc1cccc(S(=O)(=O)N(C)C[C@@H]2OCc3ccccc3-c3c(n(C)c4ccccc34)C(=O)N([C@H](C)CO)C[C@@H]2C)c1
Cn1cnc(CCNC(=O)C[C@@H]2CC[C@@H]3[C@H](COC[C@@H](O)CN3C(=O)Nc3ccc(Cl)cc3)O2)c1
CCCC#Cc1ccc([C@H]2[C@H](CO)N3CCCCN(S(=O)(=O)Cc4ccccc4)C[C@@H]23)cc1
C[C@@H]1CN([C@@H](C)CO)S(=O)(=O)c2ccc(C#Cc3ccc(F)cc3)cc2O[C@@H]1CN(C)S(=O)(=O)c1ccc(F)cc1
COc1cccc(C(=O)Nc2ccc3c(c2)C(=O)N(C)C[C@H](OC)[C@@H](C)CN(CCc2ccccc2)[C@H](C)CO3)c1
O=C(CCN1CCCCC1)N[C@H]1CC[C@H](CC(=O)N2CCC(Cc3ccccc3)CC2)O[C@@H]1CO
Cc1ccc(S(=O)(=O)N(C)C[C@H]2Oc3ccc(NC(=O)Nc4cccc5ccccc45)cc3CC(=O)N([C@@H](C)CO)C[C@H]2C)cc1
CN(C)C(=O)[C@H]1[C@H](CO)[C@H]2Cn3c(ccc(-c4ccc(F)cc4)c3=O)[C@@H]1N2CCc1ccccc1
O=S(=O)(c1ccc(F)cc1)N1CCCCN2[C@@H](CO)[C@H](c3ccc(-c4ccccc4F)cc3)[C@@H]2C1
COc1ccc(S(=O)(=O)Nc2ccc3c(c2)C(=O)N([C@@H](C)CO)C[C@@H](C)[C@@H](CN(C)S(=O)(=O)c2cccs2)OCCCC[C@H](C)O3)cc1
